SKN-1 block: suppressors of acrylamide-induced Pgst-4::GFP reporter in worms, primary screen, SKN-1 inhibitor project, whole organism, uHTS, GFP/RFP fluorescence ratio, strain VP596; C. elegans VP596 Pgst-4::GFP/RFP ratio, 24 h; AID 624304, 2012; 0.49% of 360,000 active; inhibition, % at 21.8 µM;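 active = interference check ratio from 0.5 to 1.5 plus GFP to RFP signal ratio inhibition reaching or exceeding a fixed threshold, cut at about 30% in these data, passing the limit was not always enough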
Cardio protect: cardioprotection against H2O2-induced cell death, primary screen, uHTS, H9c2 cells, ATPLite luminescence; 0.63% of 360,000 active; protection from H2O2 cell death, % at 20 µM; H9c2 cardiomyocytes, H2O2 injury protection, 2 h; AID 588492, 2011;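 active = compounds giving at least 50% protection of heart cells from peroxide-induced death in the single-dose screen, raw or plate-pattern-corrected value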;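 also: 0% = DMSO wells with peroxide and 100% = DMSO wells without peroxide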
hiPSC survival: enhancers of single-cell hiPSC survival, primary screen, ATPlite luminescence; 100% = ROCK inhibitor wells, 0% = DMSO; survival enhancement, % at 20 µM; 0.044% of 360,000 active; AID 602274, 2012; in the data active = survival enhancement above about 18%;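 also: cells exposed to compounds for 16 hours before the ATP read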
CRFBP-R2 block: antagonists of CRF-BP/CRF-R2 complex, primary screen, cell-based, HEK293, calcium dye fluorescence, uHTS; CRF-induced calcium fluorescence; inhibition, % at 11.8 µM; 0.59% of 350,000 active;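 active = inhibition of the ligand-induced calcium signal above about 50% at the single tested concentration, limit read from the data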
H9c2 TAG inh: inhibitors of triacylglycerol accumulation, primary screen, cell-based, uHTS, fluorescence, H9c2; H9c2 cells, Nile Red lipid (TAG) fluorescence; cells loaded with 200 µM oleic acid; inhibition, % at 12.5 µM; 0.66% of 230,000 active;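 active = pattern-corrected inhibition of lipid staining of at least 50% with the nuclear-stain viability signal not falling by more than 50%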;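 also: 0% = DMSO wells and 100% = triacsin C control wells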
CRFR2-BP ag: agonists of CRF-BP/CRF-R2 complex, primary screen, cell-based, HEK293, calcium dye fluorescence, uHTS. calcium dye fluorescence (FLIPR); percent of saturating CRF peptide response. 0.46% of 350,000 active. CRF-binding protein / CRF receptor 2 complex (human). activation, % at 13.2 µM;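 active = activation of at least 50%, plus an integration ratio under a set limit after plate pattern correction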;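 also: plate controls were neutral control wells without compound for no effect and CRF at EC100 for full effect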
An asterisk follows results filed as active; nt = no result shown. Most compounds without a hit are left out; they make up all but 2.5% or so of the library.

SMILES | SKN-1 block | Cardio protect | hiPSC survival | CRFBP-R2 block | H9c2 TAG inh | CRFR2-BP ag
O=[N+]([O-])c1ccc(-c2cn(-c3ccc(Cl)cc3)cn2)cc1 | 17 | -2 | 0 | nt | nt | nt
COc1cc(CCC(=O)Nc2cc(C)cc(C)c2)cc(OC)c1OC | -5 | 0 | 1 | 20 | 7 | -1
N#Cc1ccc(-c2cccnc2)nc1SCC(=O)Nc1sc2c(c1C#N)CCC2 | 39* | -4 | 2 | -7 | nt | 4
COc1ccc(NC(=O)c2cc(-c3cc(OC)c(OC)c(OC)c3)nc3ccccc23)cc1OC | 0 | 63* | -1 | -5 | nt | 1
COC(=O)c1ccc2c(c1C(=O)OC)CN(S(=O)(=O)C(C)(C)C)[C@@H]2CCO | 0 | -4 | -1 | 8 | 19 | -2
CCOc1ccc(OCC)c(NC(=O)CSCC(=O)O)c1 | 36* | 7 | 5 | -5 | 9 | -2
Cc1ccc(OCC(=O)N2CCN(S(=O)(=O)c3ccc(Cl)cc3)CC2)c([N+](=O)[O-])n1 | -3 | 1 | -1 | -2 | nt | 3
Cc1ccc2c(c1)-c1c(cnn1CC(=O)O)CO2 | 13 | 9 | 3 | 0 | 1 | 2
O=C1NC[C@H](Cc2ccccc2)N(C[C@@H]2CCCN2C[C@H](Cc2ccc(O)cc2)N2C[C@H](Cc3ccccc3)N(CC3CCCCCC3)C(=O)C2=O)C1=O | 37* | nt | 1 | nt | nt | nt
CC1(C)CC(=O)C2=C(C1)N(Cc1ccco1)C(=O)C2(NC(=O)c1cccnc1)C(F)(F)F (stereo unspecified) | -3 | -3 | -2 | -10 | nt | 0
OC[C@@H]1CN(Cc2cccc(C(F)(F)F)c2)C[C@H](n2cnc3c(NCc4ccco4)ncnc32)O1 | 4 | -2 | -1 | nt | 28 | nt
Brc1ccc(-c2nc(-c3ccncc3)no2)o1 | 49* | -5 | -2 | -15 | nt | 1
CCN(CC)c1ccc(/C=N/NC(=O)CNC(=O)C2COc3ccccc3O2)c(O)c1 (stereo unspecified) | 0 | 66* | 0 | -10 | -18 | -5
Cc1ccc(C(=O)Sc2cccccc2=O)cc1 | -16 | 23 | 2 | -21 | nt | 1
Cc1ccc(N=C2NC(=O)/C(=C/c3cccn3C)S2)cc1C | 10 | -1 | 0 | 6 | 3 | -1
O=C(CSc1nccn(-c2cccc(F)c2)c1=O)Nc1ccc(Cl)cc1F | 7 | -4 | 0 | -9 | nt | 0
O=C(c1nc2n(n1)C(c1ccc(Cl)cc1)C=C(c1ccccc1)N2)N1CCOCC1 (stereo unspecified) | 11 | 25 | -2 | -7 | 0 | 97*
COc1nc(N/N=C/c2ccc(-c3ccccc3[N+](=O)[O-])o2)nc(N2CCOCC2)n1 | -1 | 38 | 2 | -33 | nt | 4
CC(OC(=O)CCc1nc2ccccc2c(=O)[nH]1)C(=O)NCc1ccc2c(c1)OCO2 (stereo unspecified) | 4 | 67* | 0 | 2 | -3 | -2
CCOc1ccc(-c2c(C(=O)N/N=C/c3c[nH]c4ccccc34)nnn2-c2nonc2N)cc1 | -5 | 54* | 0 | 12 | nt | 0
CSCC[C@H](NC(=O)c1cccc(S(=O)(=O)N2CCN(C)CC2)c1)c1nc2ccccc2[nH]1 | 18 | -6 | 1 | -27 | 4 | 71*
Cc1ccc(S(=O)(=O)n2nnc3ccccc32)c(C)c1C | 1 | 3 | -1 | 93* | -7 | -2
Oc1ccccc1OCc1nc2ccccc2s1 | 19 | -3 | -1 | 10 | nt | -2
CCc1nc2ccc(C(=O)NCc3ccc4c(c3)OCO4)cn2c1N(C)Cc1cccs1 | 19 | 3 | 7 | nt | -2 | nt
CCNC(=O)CN(C1CCCCC1)S(=O)(=O)c1ccc(F)cc1 | 47 | -3 | 0 | 46 | 5 | -1
SMILES | SKN-1 block | Cardio protect | hiPSC survival | CRFBP-R2 block | H9c2 TAG inh | CRFR2-BP ag
COc1cc(CCC(=O)NC2(C)CCS(=O)(=O)C2)cc(OC)c1OC (stereo unspecified) | 3 | -4 | 0 | 53* | 21 | -2
CCOc1cc(C(N)=O)cc(Br)c1OC | 44* | 0 | 1 | 4 | -9 | -1
Cc1ccc(N2C(=S)N=C(Nc3ccccc3C)C23CCOC(C)(C)C3)cc1 (stereo unspecified) | -10 | 5 | -3 | 27 | 9 | -3
O=C(NC(Nc1nc2ccc([N+](=O)[O-])cc2s1)(C(F)(F)F)C(F)(F)F)c1cccnc1 | 17 | -35 | -2 | 60* | -9 | 57*
Clc1ccccc1-c1ccc(CN2CCN(c3ccccc3)CC2)o1 | 38* | -8 | 1 | 12 | nt | 3
COc1ccc(C2C(C#N)=C(N)Oc3cc(N)ccc32)cc1 (stereo unspecified) | -1 | -1 | 0 | -10 | nt | 2
Cc1ccc(N=c2c([N+](=O)[O-])nn(-c3ccccc3)n2O)c(C)c1 | -7 | -6 | -2 | -39 | nt | -4
CCOc1ccc(CNC(=O)CCC(=O)N2Cc3cccc(OC)c3Oc3ncccc32)cc1 | 3 | -2 | 0 | 52* | nt | -1
Oc1ccccc1C=NN=Cc1c(O)ccc2ccccc12 | -12 | -4 | 5 | -116 | 12 | 144*
Cc1ccc(S(=O)(=O)N2C[C@H]3[C@H]4C(=O)N(Cc5ccccc5)C(=O)[C@H]4CC(=O)[C@H]3[C@@H]2c2ccccc2)cc1 | -19 | -1 | 2 | nt | nt | nt
Cc1ccc(S(=O)(=O)N2CCC(=O)N([C@H](COC(=O)Nc3ccccc3)Cc3ccccc3)CC2)cc1 | 4 | nt | -1 | nt | nt | nt
CCOC(=O)c1c(C)cc(C)n2c1nc1ccccc12 | 40* | 0 | 2 | -2 | -2 | -3
COc1cccc(C(=O)Nc2cc3c(cc2N2CCCC2)n(C)c(=O)n3C)c1 | 33 | -1 | 0 | 31 | nt | -2
O=C(NC(=S)NNC(=O)c1cccs1)c1ccc(Br)o1 | 7 | 12 | 9 | 19 | nt | 71*
Cc1onc(-c2ccccc2)c1C(=O)NNC(=S)NC(=O)/C=C/c1ccccc1 | -1 | 1 | 0 | -26 | nt | 66*
O=C(CN1CCN(S(=O)(=O)c2ccc(Br)cc2)CC1)Nc1ccc2c(c1)OCO2 | 35* | -7 | 0 | -1 | 7 | 2
Cc1cccc(C)c1-n1nnnc1C1c2ccccc2C(=O)N1C1CC1 (stereo unspecified) | 13 | nt | 1 | nt | nt | nt
COc1ccc2c(c1OC)C(=O)N1c3ccccc3COC21 (stereo unspecified) | -5 | -18 | -2 | 67* | 3 | -2
Cc1onc(-c2ccccc2)c1C(=O)Nc1nc2c(s1)C(=O)CC(C)(C)C2 | 40* | -10 | -1 | 3 | 7 | 0
O=C(Nc1ccc(-c2csc(Nc3ccc(Cl)cc3)n2)cc1)c1cccc(C(F)(F)F)c1 | nt | nt | nt | -9 | nt | 0
COc1ccc(C2c3c(-c4ccccc4O)n[nH]c3C(=O)N2Cc2ccco2)cc1 (stereo unspecified) | 15 | 0 | 2 | 136* | -6 | -3
COc1cccc(C2Nc3ccc4ccccc4c3C3=C2C(=O)CC(C)(C)C3)c1OCC(=O)O (stereo unspecified) | 35* | -4 | -1 | 0 | nt | 1
